ST2 IL33 inh: inhibitors of human ST2 (IL1RL1) binding to IL-33, primary screen, biochemical, AlphaLISA | Interleukin-1 receptor-like 1 (Homo sapiens), Q01638 | AlphaLISA ST2-Fc/biotin-IL-33 interaction, 1 h | inhibition, % for hits at 17 µM | actives 2.3% (n = 78,000); in the data active = inhibition above about 30%
Target sequence (Q01638 whole entry, looked up): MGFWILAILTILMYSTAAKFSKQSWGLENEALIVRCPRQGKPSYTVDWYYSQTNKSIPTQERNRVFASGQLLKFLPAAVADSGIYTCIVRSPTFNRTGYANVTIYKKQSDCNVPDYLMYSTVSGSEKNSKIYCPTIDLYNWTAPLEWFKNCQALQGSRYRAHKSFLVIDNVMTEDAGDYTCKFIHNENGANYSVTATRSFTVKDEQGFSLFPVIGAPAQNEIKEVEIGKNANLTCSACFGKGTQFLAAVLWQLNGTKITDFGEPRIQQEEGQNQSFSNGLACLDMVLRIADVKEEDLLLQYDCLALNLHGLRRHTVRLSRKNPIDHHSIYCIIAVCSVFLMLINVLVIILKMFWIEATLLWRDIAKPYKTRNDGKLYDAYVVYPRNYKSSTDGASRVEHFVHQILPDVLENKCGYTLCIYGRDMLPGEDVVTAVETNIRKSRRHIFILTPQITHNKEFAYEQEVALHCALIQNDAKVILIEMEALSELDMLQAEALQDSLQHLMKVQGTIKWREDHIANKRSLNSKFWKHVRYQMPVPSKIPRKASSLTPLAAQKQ
* marks the source's active call; other numbers are inactive results; i = inactive. This is one part of a sample in which hits are shown more often than they occur.

SMILES	ST2 IL33 inh
O=C(NCC1CCCC(CNC(=O)c2ccccc2F)C1)c1ccccc1F (stereo not drawn)	i
COc1cccc(C=Nc2ccc(N=Cc3cccc(OC)c3OC)cc2)c1OC	i
O=C(CN1C(=O)S/C(=C\C=C\c2ccccc2)C1=O)Nc1ccc(C(=O)O)cc1	32%*
Oc1oc(-c2ccccc2)nc1C=Nc1cccc(F)c1	i
CC(C)Cn1cc(C(=O)NC2CCCCC2)c2c3ccccc3n(C)c2c1=O	36%*
COc1ccc(Cl)cc1/C=C1\C(=O)N(c2cccc(C(=O)O)c2)N=C1C	i
O=C(NCC(F)(F)C(F)F)c1cccnc1	i
CCCc1noc(CN2CCCC3(CCCN(C)C3)C2)n1 (stereo not drawn)	i
CNc1nc(C(=O)N2CCC3(CCCN(C)CC3)CC2)cs1	i
O=C(N[C@H]1CCN2C(=O)c3cc(-c4cccc(C(F)(F)F)c4)ccc3NC(=O)[C@@H]2C1)c1ccncc1	i
CC1CCc2c(sc(NC(=O)c3ccccc3Cl)c2C(=O)NCc2ccco2)C1 (stereo not drawn)	i
Cc1cc(N2C(=O)c3cccc([N+](=O)[O-])c3C2=O)no1	i
CN1CCc2cc(O)c(O)cc2C(c2ccccc2)C1 (stereo not drawn)	i
COc1cccc(C2CCN2C(=O)CC(=O)Nc2ccc(C)cc2)c1 (stereo not drawn)	31%*
CCn1cc(NC(=O)c2cccc(CN3CCCC3c3cc(C)no3)c2)nn1 (stereo not drawn)	i
CC(CN1CCc2ccccc2C1)NC(=O)CS(C)(=O)=O (stereo not drawn)	i
CCCOc1ccc(/C=c2\sc3nc(=O)c(C)nn3c2=O)cc1	i
CCN1C(=O)CSc2ccc(C(=O)NC(C)C)cc21	i
CCOC(=O)C1(CCc2ccccc2)CCCN(C(=O)CCN2CCCCO2)C1 (stereo not drawn)	i
O=C(Cn1cnnn1)N1CCC(N2CCCC(C(=O)N3CCCC3)C2)CC1 (stereo not drawn)	i
COc1ccc(/C=C/C#N)cc1OC	i
CCOc1cccc(CN2CCC(C(=O)NCc3ccccn3)CC2)c1O	i
CCOc1ccc(NC(=O)C(Cc2ccccc2)N2C(=O)c3ccccc3C2=O)cc1 (stereo not drawn)	i
CC(N)=NS(=O)(=O)c1ccc(Cl)cc1	i
COc1cc(Br)cc(NC(=O)c2ccc([N+](=O)[O-])cc2)c1	i
SMILES	ST2 IL33 inh
COc1ccc(C(=O)c2ccccc2)c(OCC(=O)N(C)C)c1	i
CN(C)CCN(C)Cc1ccc([N+](=O)[O-])cc1	i
COc1ccccc1N=c1sc(C2=c3ccccc3=NC2=O)c(O)n1-c1ccccc1OC	36%*
CCOC(=O)C1=C(C)Nc2nc(SCc3ccc(Cl)cc3)nn2C1c1cccs1 (stereo not drawn)	i
O=C(Cn1c(-c2ccccc2F)nc2ccccc2c1=O)Nc1ccc(F)c(Cl)c1	i
O=S(=O)(c1cccc2nsnc12)N1CCN(C23CC4CC(CC(C4)C2)C3)CC1	i
Cc1ccc2nc(-c3c[nH]c4ccccc34)c(NC3CCCC3)n2c1	i
COc1ccc(CCNC(C)=O)cc1	i
CCn1cnc2sc(C(=O)Oc3ccc(F)cc3)c(C)c2c1=O	i
CCCC(=O)Nc1cc2nn(-c3ccc(Cl)cc3)nc2cc1C	i
CC(C)NC(=O)C1CC1(c1ccccc1)c1ccccc1 (stereo not drawn)	i
COc1ccc(OC)c(-c2ncnn2-c2sc3c(c2C#N)CCCCC3)c1	34%*
COc1ccc(/C=C2\SC(=O)N(c3cccc(C)c3)C2=O)cc1	i
CCOc1ccccc1/C=C1\N=C(c2ccc(Cl)cc2)OC1=O	i
Cc1cc(S(=O)(=O)N=C2C=CC(=O)c3ccccc32)ccc1Cl	42%*
C=CCc1c(C)nc2nc(SCC(=O)NCc3ccccc3)nn2c1C	i
O=C(C1CC1)N1CCc2cc(Br)cc(S(=O)(=O)NCc3ccc4c(c3)OCO4)c21	32%*
N#Cc1ccc(Br)cc1/C=C/C(=O)O	80%*
CC(C)Cc1ccc(S(=O)(=O)NC2CCN(Cc3ccccc3)CC2)cc1	i
COc1ccc(OCc2nc(C#N)c(N3CCC(C(N)=O)CC3)o2)cc1	i
O=C(Cc1c(C(=O)O)[nH]c2ccc(Cl)cc12)NCc1ccc(F)cc1Cl	i
COc1ccc2[nH]c3c(c2c1)CCn1c-3nc2sc3c(c2c1=N)CCCC3	34%*
Cc1cc2c(c(-c3ccc(Cl)cc3)c1)OC(CNC(=O)c1cc[n+]([O-])cc1)C2 (stereo not drawn)	i
CCC1(CC)C(=O)N=C(N)NC1=O	i
